Assay [1] can be described thus: qHTS drug screen for cell cycle checkpoint inhibitors in PARPi-resistant BRCA-mutant ovarian cancer cell lines. (AID 1963452; calls by dose curve). Particulars: PEO1/OlaR viability, CellTiter-Glo luminescence, 96 h, stronger effect = lower value. The method, boiled down: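 PEO1, PEO4 and PEO1/OlaR ovarian cancer cells, 600 per well, exposed 96 h at 37C to a dilution series. Viability read by CellTiter-Glo luminescence, normalized to DMSO and empty wells; activity summarized as Z-AUC.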

Assay [2] in a line: qHTS for identification of novel therapeutic agents for treatment of microphthalmiaassociated transcription factor (MiT) renal cell carcinoma (RCC) (AID 1963991; calls by dose curve; further: potency means the concentration at half of the fitted maximal effect). Particulars: CellTiter-Glo, 48 h; for z-score: stronger effect = lower value. The method, boiled down: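 Viability of three TFE3-fusion renal carcinoma lines measured by CellTiter-Glo after 48 h treatment with each of 1912 compounds at 11 concentrations. Responses scaled between DMSO (100%) and empty wells (0%) before curve fitting.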
(In general: In qHTS, concentration-response curves come from the screen itself.)

Assay [3] in a line: qHTS profiling for inhibitors of Plasmodium falciparum proliferation (AID 504749). Further: nearly all actives have a fitted effect of over 60% in size. Further: potency means the concentration at half of the fitted maximal effect.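 On activity, negative = inhibition: 0% = DMSO vehicle and full inhibition = artemisinin control.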 To be noted: P. falciparum in erythrocytes, SYBR Green DNA, 72 h. An outline of the steps: (§1)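 Three-day growth assay of blood-stage parasites in erythrocytes (0.3% parasitemia, 2.5% hematocrit) at 37 C, 5% CO2, quantified by SYBR Green DNA staining after overnight detergent lysis.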
The subject of assay [4] is 3D7. Described as above. Particulars: P. falciparum in erythrocytes, SYBR Green DNA, 72 h; series mostly up to 28.7 µM. The method, boiled down:
as §1

In assay [5] the test system is 7G8. The assay is described as above. Particulars: P. falciparum in erythrocytes, SYBR Green DNA, 72 h; series mostly up to 28.7 µM. The method, boiled down:
as §1

Assay [6] relates to AA1029. Described as above. To be noted: P. falciparum in erythrocytes, SYBR Green DNA, 72 h; series mostly up to 28.7 µM. The method, boiled down:
as §1

For assay [7], the system named is AS120. The assay is described as above. To be noted: P. falciparum in erythrocytes, SYBR Green DNA, 72 h; series mostly up to 28.7 µM. The method, boiled down: as §1
Assay [8] concerns ATS189. The description is as above. Particulars: P. falciparum in erythrocytes, SYBR Green DNA, 72 h; series mostly up to 28.7 µM. The method, boiled down:
as §1

Assay [9] relates to ATS95. Described as above. To be noted: P. falciparum in erythrocytes, SYBR Green DNA, 72 h; series mostly up to 28.7 µM. The method, boiled down:
as §1

Assay [10] relates to C2A. Described as above. To be noted: P. falciparum in erythrocytes, SYBR Green DNA, 72 h; series mostly up to 28.7 µM. An outline of the steps: as §1
In assay [11] the test system is CP185. The description is as above. Particulars: P. falciparum in erythrocytes, SYBR Green DNA, 72 h; series mostly up to 28.7 µM. The method, boiled down: as §1
In assay [12] the test system is CP191. The assay is described as above. To be noted: P. falciparum in erythrocytes, SYBR Green DNA, 72 h; series mostly up to 28.7 µM. An outline of the steps:
as §1

In assay [13] the test system is CP192. The assay is described as above. Particulars: P. falciparum in erythrocytes, SYBR Green DNA, 72 h; series mostly up to 28.7 µM. An outline of the steps: as §1
For assay [14], the system named is CP194. Described as above. Particulars: P. falciparum in erythrocytes, SYBR Green DNA, 72 h; series mostly up to 28.7 µM. The method, boiled down:
as §1

Assay [15] concerns CP201. The assay is described as above. To be noted: P. falciparum in erythrocytes, SYBR Green DNA, 72 h; series mostly up to 28.7 µM. An outline of the steps: as §1
Assay [16] has as its system CP211. The description is as above. To be noted: P. falciparum in erythrocytes, SYBR Green DNA, 72 h; series mostly up to 28.7 µM. An outline of the steps:
as §1

Assay [17] deals with CP215. Described as above. Particulars: P. falciparum in erythrocytes, SYBR Green DNA, 72 h; series mostly up to 28.7 µM. An outline of the steps: as §1
In assay [18] the test system is CP217. The assay is described as above. To be noted: P. falciparum in erythrocytes, SYBR Green DNA, 72 h; series mostly up to 28.7 µM. The method, boiled down:
as §1

In assay [19] the test system is CP203. The description is as above. To be noted: P. falciparum in erythrocytes, SYBR Green DNA, 72 h; series mostly up to 28.7 µM. An outline of the steps:
as §1

[20] abbreviates: measured here: PEO1 parental Z-AUC.
Setting [21] is: TFE3-RCC UOK109 viability, measured here: UOK109 Z-AUC.
[22] abbreviates: TFE3-RCC viability, measured here: UOK124 Z-AUC.
Where [23] appears, read: TFE3-RCC viability, measured here: UOK145 Z-AUC.
Where [24] appears, read: at 28.7 µM (top of the series), parasite line A.
Where [25] appears, read: at 28.7 µM (top of the series), parasite line B.

Inconclusive results are not listed. Active and inactive are the calls of the source. Unless noted, the call rests on the fitted dose curve; in most records, active means well fitted inhibition curve with a large enough effect; inconclusive means small, poorly fitted or top-dose-only effect; inactive means flat fitted curve, though single readings scatter. Non-standard residues stand in square brackets, D forms with d. Residues, ends and D or L forms follow the SMILES beside them. *: point of attachment. Sta = CC(C)C[C@H](N)[C@@H](O)CC(=O)O; Isovaleryl = CC(C)CC(=O)*

`CCOc1cc(CC(=O)N[C@@H](CC(C)C)c2ccccc2N2CCCCC2)ccc1C(=O)O`: the Z-AUC is 0.686 (inactive) in [1], 0.341 in assay [1] (setting [20]) and 0.628 in assay [1] (measured here: PEO4 Z-AUC). Moreover, the results for the z-score in assay [2] (setting [21]), in [2] (setting [22]) and in [2] (setting [23]) were 0.724, 0.688 and 0.737, respectively. Also, the activity, negative = inhibition was 4.74% (inactive) in assay [3] (at 12.8 µM (top of the series), parasite line A) and 10.7% (inactive) in assay [3] (at 12.8 µM (top of the series), parasite line B). In addition, the Potency entry in assay [4], in [5], in assay [6], in assay [7], in assay [8] and in [9] was “inactive” in each case. Also, the Potency result in assay [10], in assay [11], in [12], in assay [13], in [14] and in [15] was “inactive” each time. Also, the Potency entry in assay [16], in assay [17] and in [18] was “inactive” each time.

With `CCC1=C(C)CN(C(=O)NCCc2ccc(S(=O)(=O)NC(=O)NC3CCC(C)CC3)cc2)C1=O` (stereo unspecified), the values for the Z-AUC in assay [1], in assay [1] (setting [20]) and in [1] (measured here: PEO4 Z-AUC) were -0.196 (inactive), 0.246 and 0.144, respectively. The z-score amounted to 0.704 in assay [2] (setting [21]), 0.513 in assay [2] (setting [22]) and 0.718 in assay [2] (setting [23]). Moreover, the activity, negative = inhibition in assay [3] (setting [24]) was 6.02% (inactive); in assay [3] (setting [25]) it was 7.16% (inactive). Besides, the Potency entry in [4], in assay [5], in [6], in [7], in assay [8] and in [9] was “inactive” throughout. In addition, the Potency entry in assay [10], in assay [11], in assay [12], in assay [13], in assay [14] and in assay [15] was “inactive” throughout. Further, the Potency result in [16], in [17] and in assay [18] was “inactive” throughout.

With `CC(C)CC(=O)N[C@H](C(=O)N[C@H](C(=O)N[C@@H](CC(C)C)[C@@H](O)CC(=O)N[C@@H](C)C(=O)N[C@@H](CC(C)C)[C@@H](O)CC(=O)O)C(C)C)C(C)C` (Isovaleryl-VV[Sta]A[Sta]-OH), the Z-AUC in assay [1] was 0.839 (inactive); in assay [1] (setting [20]) it was 0.464; in assay [1] (measured here: PEO4 Z-AUC) it was 0.507. Besides, the z-score in [2] (setting [21]) came out at 0.353; in assay [2] (setting [22]), 0.618; in assay [2] (setting [23]) it was 0.758.

Regarding `CC[C@]1(O)C[C@H]2CN(CCc3c([nH]c4ccccc34)[C@@](C(=O)OC)(c3cc4c(cc3OC)N(C=O)[C@H]3[C@@](O)(C(=O)OC)[C@H](OC(C)=O)[C@]5(CC)C=CCN6CC[C@]43[C@@H]65)C2)C1`, the values for the Z-AUC in [1], in assay [1] (setting [20]) and in assay [1] (measured here: PEO4 Z-AUC) were -0.637 (inactive), -1.14 and -1.16, respectively. Further, the Potency in [2] (TFE3-RCC UOK109 viability, active = Z-AUC below -0.8 in all three lines) was 0.0662 µM (active); in [3] (parasite line A), 2.24 µM (active); in assay [5] it was 0.141 µM (active); in assay [6] it was 2.51 µM (active); in assay [7] it was 3.55 µM (active); in assay [9] it was 2.51 µM (active). Besides, the Potency in [10] is 2 µM (active); in assay [11], 1.58 µM (active); in assay [12] it was 2.24 µM (active); in assay [14] it was 1.69 µM (active); in assay [16], 2.13 µM (active); in [18] it was 4.47 µM (active). In addition, the results for the z-score in [2] (setting [21]), in assay [2] (setting [22]) and in assay [2] (setting [23]) were -0.827, -2.28 and -0.98, respectively.

As to `O=C(O)c1cn(-c2ccc(F)cc2)c2cc(N3CCNCC3)c(F)cc2c1=O`, the Z-AUC was 0.692 (inactive) in [1], 0.709 in assay [1] (setting [20]) and 0.947 in assay [1] (measured here: PEO4 Z-AUC). Besides, the results for the z-score in [2] (setting [21]), in assay [2] (setting [22]) and in assay [2] (setting [23]) were 0.863, 0.568 and 0.628, respectively. Further, the values for the activity, negative = inhibition in assay [3] (setting [24]) and in assay [3] (setting [25]) were -18.3% (inactive) and -17.6% (inactive), respectively. The Potency entry in assay [4], in assay [7], in [8], in [10], in [12] and in [13] was “inactive” each time. Moreover, the Potency entry in assay [18] was “inactive”.

With `Cc1ccc(NC(=O)c2ccc(CN3CCN(C)CC3)cc2)cc1Nc1nccc(-c2cccnc2)n1`, the Z-AUC in [1] was -0.776 (inactive); in assay [1] (setting [20]) it was -0.808; in [1] (measured here: PEO4 Z-AUC) it was -0.886. Also, the Potency in assay [3] (parasite line B) was 11.2 µM (active); in [5], 7.94 µM (active); in assay [6], 11.2 µM (active); in assay [7], 8.91 µM (active); in [8], 12.6 µM (active); in assay [9], 10 µM (active). The Potency in [10] and in assay [18] was 11.2 µM (active) each time.

On to `CCOC(=O)c1c(C)n(C)c2ccc(O)cc12`, for which the Z-AUC in assay [1] is 1.13 (inactive); in assay [1] (setting [20]), 0.765; in assay [1] (measured here: PEO4 Z-AUC), 0.891. The activity, negative = inhibition in [3] (setting [24]) was 15.4% (inactive); in assay [3] (setting [25]) it was 20.5% (inactive). The Potency entry in assay [4], in assay [5], in assay [6], in assay [7], in [8] and in [9] was “inactive” each time. The Potency result in assay [10], in [11], in assay [12], in assay [13], in assay [14] and in assay [15] was “inactive” throughout. The Potency entry in assay [19], in [17] and in assay [18] was “inactive” throughout.

(Values after PubChem BioAssay (NCATS).)
